# Measurements published in PMC11062922 (Nature Chemical Biology, 2023).
# Like-named read-outs stand apart in the source and are kept apart here.
# How the values were obtained:
# Design in all cases: species or system human, MV4-11 + K-562 + COLO205 + SK-N-BE2 + OVCAR-8
# CDK16 = conditions: read-out: apparent Kd, n = 1
# CDK17 = conditions: read-out: apparent Kd; compound concentrations:100 nM and 1000 nM (sheet 'Samples'); n = 1
# CDK1 = conditions: read-out: apparent Kd; compound concentrations:100 nM and 1000 nM (sheet 'Samples'); n = 1
# CDK2 = conditions: read-out: apparent Kd, n = 1
# CDK4 = conditions: read-out: apparent Kd; compound concentrations:100 nM and 1000 nM (sheet 'Samples'); n = 1
# CDK5 = conditions: read-out: apparent Kd; compound concentrations:100 nM and 1000 nM (sheet 'Samples'); n = 1
# CDK6 = conditions: read-out: apparent Kd; compound concentrations:100 nM and 1000 nM (sheet 'Samples'); n = 1
# CDK7 = conditions: read-out: apparent Kd; compound concentrations:100 nM and 1000 nM (sheet 'Samples'); n = 1
# CDK9 = conditions: read-out: apparent Kd; compound concentrations:100 nM and 1000 nM (sheet 'Samples'); n = 1
# ICK = conditions: read-out: apparent Kd; compound concentrations:100 nM and 1000 nM (sheet 'Samples'); n = 1
# NNT = conditions: read-out: apparent Kd; compound concentrations:100 nM and 1000 nM (sheet 'Samples'); n = 1
# PSMC4 = conditions: read-out: apparent Kd; compound concentrations:100 nM and 1000 nM (sheet 'Samples'); n = 1
# SLK = conditions: read-out: apparent Kd; compound concentrations:100 nM and 1000 nM (sheet 'Samples'); n = 1
# CDC42 = conditions: read-out: apparent Kd, n = 1
# CSNK1A1 = conditions: read-out: apparent Kd; compound concentrations:100 nM and 1000 nM (sheet 'Samples'); n = 1
# CSNK1D = conditions: read-out: apparent Kd; compound concentrations:100 nM and 1000 nM (sheet 'Samples'); n = 1
# CSNK1E = conditions: read-out: apparent Kd; compound concentrations:100 nM and 1000 nM (sheet 'Samples'); n = 1
# ERBB3 = conditions: read-out: apparent Kd; compound concentrations:100 nM and 1000 nM (sheet 'Samples'); n = 1
# MAPK14 = conditions: read-out: apparent Kd; compound concentrations:100 nM and 1000 nM (sheet 'Samples'); n = 1
# MAPKAPK2 = conditions: read-out: apparent Kd; compound concentrations:100 nM and 1000 nM (sheet 'Samples'); n = 1
# RAB14 = conditions: read-out: apparent Kd; compound concentrations:100 nM and 1000 nM (sheet 'Samples'); n = 1
# NUAK1 = conditions: read-out: apparent Kd; compound concentrations: 100 nM and 1000 nM (sheet 'Samples'), CATDS: 0.20890182477098199; n = 1
# NUAK2 = conditions: read-out: apparent Kd; compound concentrations: 100 nM and 1000 nM (sheet 'Samples'), CATDS: 0.14838950263404099; n = 1
# STK3 = conditions: read-out: apparent Kd; compound concentrations: 100 nM and 1000 nM (sheet 'Samples'), CATDS: 0.13207546439769999; n = 1
# STK4 = conditions: read-out: apparent Kd; compound concentrations: 100 nM and 1000 nM (sheet 'Samples'), CATDS: 0.136772712102746; n = 1
# DJA1 = system: T1, DJA1; conditions: read-out: apparent Kd; compound concentrations: 100 nM and 1000 nM (sheet 'Samples'), CATDS: 0.11539226669729399; n = 1
# T1 construct: gene DNAJA1
# HSP90AA1 = conditions: read-out: apparent Kd; compound concentrations: 100 nM and 1000 nM (sheet 'Samples'), CATDS: 0.12399635685572399; n = 1
# HSP90B1 = conditions: read-out: apparent Kd; compound concentrations: 100 nM and 1000 nM (sheet 'Samples'), CATDS: 0.12934168659945999; n = 1
# HSPE1 = conditions: read-out: apparent Kd; compound concentrations: 100 nM and 1000 nM (sheet 'Samples'), CATDS: 0.19606542414911901; n = 1
# PGK1 = conditions: read-out: apparent Kd; compound concentrations: 100 nM and 1000 nM (sheet 'Samples'), CATDS: 0.21364088639266299; n = 1
# PKM = conditions: read-out: apparent Kd; compound concentrations: 100 nM and 1000 nM (sheet 'Samples'), CATDS: 0.14448823643602399; n = 1
# CDK12 = conditions: read-out: apparent Kd; compound concentrations: 100 nM and 1000 nM (sheet 'Samples'), CATDS: 0.16242687072241299; n = 1
# CDK13 = conditions: read-out: apparent Kd; compound concentrations: 100 nM and 1000 nM (sheet 'Samples'), CATDS: 0.16446533875215399; n = 1
# MAPK10 = conditions: read-out: apparent Kd; compound concentrations: 100 nM and 1000 nM (sheet 'Samples'), CATDS: 0.33495043269217101; n = 1
# MAPK8 = conditions: read-out: apparent Kd; compound concentrations: 100 nM and 1000 nM (sheet 'Samples'), CATDS: 0.17846593111563799; n = 1
# MAPK9 = conditions: read-out: apparent Kd; compound concentrations: 100 nM and 1000 nM (sheet 'Samples'), CATDS: 0.23956411042419101; n = 1
# [1] = compound concentrations:100 nM and 1000 nM (sheet 'Samples')
smiles,measurement,setting,value
COc1cccc(F)c1C(=O)c1cnc(NC2CCN(S(C)(=O)=O)CC2)nc1N [RO4602005-000],potency estimated from few doses,CDK16; [1],9.38 nM
same,potency estimated from few doses,CDK17,73.2 nM
same,potency estimated from few doses,CDK1,228 nM
same,potency estimated from few doses,CDK2; [1],37.7 nM
same,potency estimated from few doses,CDK4,1450 nM
same,potency estimated from few doses,CDK5,234 nM
same,potency estimated from few doses,CDK6,1750 nM
same,potency estimated from few doses,CDK7,812 nM
same,potency estimated from few doses,CDK9,206 nM
same,potency estimated from few doses,ICK,146 nM
same,potency estimated from few doses,NNT,1690 nM
same,potency estimated from few doses,PSMC4,1400 nM
same,potency estimated from few doses,SLK,845 nM
NC(=O)c1ccc(Oc2nccc(-c3c(-c4ccc(F)cc4)ncn3C3CCNCC3)n2)cc1 [SB-242718],potency estimated from few doses,CDC42; [1],922 nM
same,potency estimated from few doses,CSNK1A1,2320 nM
same,potency estimated from few doses,CSNK1D,246 nM
same,potency estimated from few doses,CSNK1E,642 nM
same,potency estimated from few doses,ERBB3,1430 nM
same,potency estimated from few doses,MAPK14,476 nM
same,potency estimated from few doses,MAPKAPK2,18.3 nM
same,potency estimated from few doses,RAB14,1380 nM
CC(C)=Cc1cccc2c1/C(=N/Nc1ccc(S(N)(=O)=O)cc1)C(=O)N2 [GW396574X],potency estimated from few doses,"CDK16; compound concentrations: 100 nM and 1000 nM (sheet 'Samples'), CATDS: 0.172165115049177",778 nM
same,potency estimated from few doses,"CDK2; compound concentrations: 100 nM and 1000 nM (sheet 'Samples'), CATDS: 0.26435202316191703",366 nM
same,potency estimated from few doses,NUAK1,539 nM
same,potency estimated from few doses,NUAK2,1080 nM
same,potency estimated from few doses,STK3,1470 nM
same,potency estimated from few doses,STK4,1330 nM
Cn1cc(C2=C(c3c4n(c5ccccc35)CCCC4)C(=O)NC2=O)c2ccccc21 [RO0318259-000],potency estimated from few doses,"CDC42; compound concentrations: 100 nM and 1000 nM (sheet 'Samples'), CATDS: 0.12762221298853901",1480 nM
same,potency estimated from few doses,DJA1,1920 nM
same,potency estimated from few doses,HSP90AA1,1590 nM
same,potency estimated from few doses,HSP90B1,1440 nM
same,potency estimated from few doses,HSPE1,644 nM
same,potency estimated from few doses,PGK1,561 nM
same,potency estimated from few doses,PKM,1130 nM
CN(C)C/C=C/C(=O)Nc1ccc(C(=O)N2CCC[C@@H](Nc3ncc(Cl)c(-c4c[nH]c5ccccc45)n3)C2)cc1 [THZ531],potency estimated from few doses,CDK12,1800 nM
same,potency estimated from few doses,CDK13,1740 nM
same,potency estimated from few doses,MAPK10,434 nM
same,potency estimated from few doses,MAPK8,1410 nM
same,potency estimated from few doses,MAPK9,760 nM
